For 27 compounds, inhibition results are on record in PubChem BioAssay AID1578 (Sanford-Burnham Center for Chemical Genomics, 2009).

The structures appear in SMILES notation. In all, about 290,000 compounds went through this assay and about 3,000 (1%) were called active. Cut-off read from the data, not from the text of the source: active = inhibition mostly above about 36% (no sharp cut-off); inactive = mostly below about 34%. The full list was thinned out, with actives kept by preference.

This assay can be described thus: inhibition of NOD1-driven NF-kB reporter – cell-based, luminescence, uHTS, primary screen (AID 1578).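 Note: HEK-293T reporter cells stimulated with the NOD1 agonist gamma-tri-DAP.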 Conditions: NOD1-driven NF-kB luciferase reporter cells, at 4 µM, stronger effect = higher value. (In a reporter assay the amount or activity of a reporter protein is the signal.)
Broadly, the inhibition is the change of the read-out against control, counted positive when it falls. Regarding `COC(=O)C1=C(C(=O)OC)[C@@H]2N(C)c3ccccc3[C@@]23C[C@@H](CO)N(C(=O)NCCBr)C3=N1`, the inhibition was -2.6% (inactive). Consider `Cc1cccc(CS(=O)(=O)c2ncc(Cl)c(C(=O)NCc3ccccc3)n2)c1`, for which the inhibition is 34.5% (inactive). As for `CCN(CC)S(=O)(=O)c1ccc(NS(=O)(=O)c2ccc(F)cc2)cc1`, the inhibition was 9.7% (inactive). For the compound `Cc1oc(-c2ccc(Cl)cc2)nc1CN1CCC(C(=O)NCCCN2CCCC2=O)CC1`, the inhibition was 17.3% (inactive). For the compound `Cc1ccc(NC(=O)Nc2nnc(CSCCOc3ccc(Cl)cc3)s2)cc1`, the inhibition was -1.1% (inactive). As for `C=CCc1cc(Cl)ccc1OCCOCCNCCOC`, the inhibition is -24.9% (inactive). Under `NS(=O)(=O)c1ccc(CNC(=O)CSc2ccccc2)cc1` stands -19.9% (inactive).

`Cc1cc(C)c(C#N)c(SCc2nnc(-c3ccccc3[N+](=O)[O-])o2)n1`: the inhibition is -26% (inactive). Under `O=C(N/C(=C/c1ccc(Br)cc1)C(=O)N1CCCC1=O)c1ccco1` stands 63.5% (active); under `CC(C)(C)CC(=O)Nc1cc(S(=O)(=O)N2CCCCCC2)ccc1Cl`, -3.6% (inactive); under `CNc1ccc(Cl)nn1`, -42.7% (inactive).

On to `Cc1nc2c(=O)n(C)c(=O)n(C)c2nc1Cl`, for which the inhibition is 94.4% (active). For the compound `Cc1ccc(C)c(C(=O)N(C)CC(=O)Nc2ccccc2C(F)(F)F)c1`, the inhibition is 35.4% (inactive). Regarding `CSCCC(NC(=O)C1CCC(C)CC1)C(=O)N1CCN(c2ccccn2)CC1` (configuration not stated), the inhibition is 4.8% (inactive).

Take `O=[N+]([O-])c1cc(S(=O)(=O)C(F)(F)F)ccc1Sc1nc2ccccc2[nH]1`: the inhibition is 46.1% (inactive).

As for `O=C(CSCc1ccc(Cl)cc1)Nc1ccccc1O`, the inhibition was -40% (inactive). For `CC(C)Cn1c(N)c(C(=O)COC(=O)Cc2cccs2)c(=O)n(C)c1=O`, the inhibition was -8.8% (inactive). Under `N#C/C(=C(/O)c1ccc(-c2cccc([N+](=O)[O-])c2)o1)c1nc2ccccc2s1` stands 101% (active). As for `COc1ccc(S(=O)(=O)Nc2ccccc2C(=O)N2CCCCC2)cc1C`, the inhibition is -14.5% (inactive).

Consider `CN1CCN(C(=O)N2CCNC2=O)CC1`, for which the inhibition was -22% (inactive). Under `N#C/C(=C(/O)c1ccc([N+](=O)[O-])cc1)c1nc2ccccc2[nH]1` stands 3.7% (inactive). Under `CC1(C)Cc2ccccc2-c2nc3n(c(=O)c21)CCCS3` stands 44.3% (active); under `NS(=O)(=O)c1ccc(NCc2cc(Cl)ccc2OCc2ccc(F)cc2)cc1`, 27.2% (inactive). Regarding `COc1ccc(-c2nc(CN3CCN(c4cc(C)nc(C)c4)CC3)c(C)o2)c2ccccc12`, the inhibition is -23.4% (inactive). Take `CCN(CC)S(=O)(=O)c1cccc(C(=O)N/N=C/c2ccc(N3CCOCC3)cc2)c1`: the inhibition is -29.1% (inactive).

As for `COc1ccc(CNS(=O)(=O)c2ccc(OC)cc2)cc1`, the inhibition was -1.2% (inactive). To `CN(c1ccccc1)c1ccc(/C=C/[N+](=O)[O-])cc1` belongs 105% (active).
